Targets with a hit are over-represented here; the source holds about 7,900 in all. About 0.6% of all pairs of compound and target were hits.
These targets were tested with c1cn2cc(-c3ccc4cn[nH]c4c3)nc(Nc3ccc(N4CCOCC4)cc3)c2n1 [entospletinib] (assay: log2 fold change, soluble protein after heating vs DMSO (PISA); higher = thermal stabilisation; K562 cells, 10 uM, 30 min; active = over 0.2 and 3.5 SD of the protein, either way, in both replicates (recomputed)).
In short: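 K562 cells at 2×10^6 cells/mL were treated with 10 μM compound for 30 min. Aliquots were heated for 3 min across 48°C-58°C, pooled, and extracted in PBS with 0.5% NP-40 at 4°C; soluble protein was the supernatant after 21,000xg for 90 min. Soluble protein was quantified by TMTpro 16plex LC-MS/MS with channel sums equalised, and reported as log2 fold change in thermal stability against DMSO controls, with values from duplicates.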

UniProt Q16401, sequence (Q16401 whole entry, looked up): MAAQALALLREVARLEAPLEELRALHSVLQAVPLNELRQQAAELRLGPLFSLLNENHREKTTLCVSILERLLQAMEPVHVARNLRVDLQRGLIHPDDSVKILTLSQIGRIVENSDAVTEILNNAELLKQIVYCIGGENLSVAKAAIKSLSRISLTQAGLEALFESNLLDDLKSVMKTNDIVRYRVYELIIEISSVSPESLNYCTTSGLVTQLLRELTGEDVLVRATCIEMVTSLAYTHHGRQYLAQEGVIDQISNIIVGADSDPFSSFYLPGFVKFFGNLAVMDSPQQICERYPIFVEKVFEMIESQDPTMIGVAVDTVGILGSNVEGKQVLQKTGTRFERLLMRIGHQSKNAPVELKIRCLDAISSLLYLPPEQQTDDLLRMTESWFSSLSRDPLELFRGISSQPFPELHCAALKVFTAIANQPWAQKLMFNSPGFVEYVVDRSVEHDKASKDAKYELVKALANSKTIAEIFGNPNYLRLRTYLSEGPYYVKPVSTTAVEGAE
UniProt Q9Y2I7, sequence (Q9Y2I7 whole entry, looked up): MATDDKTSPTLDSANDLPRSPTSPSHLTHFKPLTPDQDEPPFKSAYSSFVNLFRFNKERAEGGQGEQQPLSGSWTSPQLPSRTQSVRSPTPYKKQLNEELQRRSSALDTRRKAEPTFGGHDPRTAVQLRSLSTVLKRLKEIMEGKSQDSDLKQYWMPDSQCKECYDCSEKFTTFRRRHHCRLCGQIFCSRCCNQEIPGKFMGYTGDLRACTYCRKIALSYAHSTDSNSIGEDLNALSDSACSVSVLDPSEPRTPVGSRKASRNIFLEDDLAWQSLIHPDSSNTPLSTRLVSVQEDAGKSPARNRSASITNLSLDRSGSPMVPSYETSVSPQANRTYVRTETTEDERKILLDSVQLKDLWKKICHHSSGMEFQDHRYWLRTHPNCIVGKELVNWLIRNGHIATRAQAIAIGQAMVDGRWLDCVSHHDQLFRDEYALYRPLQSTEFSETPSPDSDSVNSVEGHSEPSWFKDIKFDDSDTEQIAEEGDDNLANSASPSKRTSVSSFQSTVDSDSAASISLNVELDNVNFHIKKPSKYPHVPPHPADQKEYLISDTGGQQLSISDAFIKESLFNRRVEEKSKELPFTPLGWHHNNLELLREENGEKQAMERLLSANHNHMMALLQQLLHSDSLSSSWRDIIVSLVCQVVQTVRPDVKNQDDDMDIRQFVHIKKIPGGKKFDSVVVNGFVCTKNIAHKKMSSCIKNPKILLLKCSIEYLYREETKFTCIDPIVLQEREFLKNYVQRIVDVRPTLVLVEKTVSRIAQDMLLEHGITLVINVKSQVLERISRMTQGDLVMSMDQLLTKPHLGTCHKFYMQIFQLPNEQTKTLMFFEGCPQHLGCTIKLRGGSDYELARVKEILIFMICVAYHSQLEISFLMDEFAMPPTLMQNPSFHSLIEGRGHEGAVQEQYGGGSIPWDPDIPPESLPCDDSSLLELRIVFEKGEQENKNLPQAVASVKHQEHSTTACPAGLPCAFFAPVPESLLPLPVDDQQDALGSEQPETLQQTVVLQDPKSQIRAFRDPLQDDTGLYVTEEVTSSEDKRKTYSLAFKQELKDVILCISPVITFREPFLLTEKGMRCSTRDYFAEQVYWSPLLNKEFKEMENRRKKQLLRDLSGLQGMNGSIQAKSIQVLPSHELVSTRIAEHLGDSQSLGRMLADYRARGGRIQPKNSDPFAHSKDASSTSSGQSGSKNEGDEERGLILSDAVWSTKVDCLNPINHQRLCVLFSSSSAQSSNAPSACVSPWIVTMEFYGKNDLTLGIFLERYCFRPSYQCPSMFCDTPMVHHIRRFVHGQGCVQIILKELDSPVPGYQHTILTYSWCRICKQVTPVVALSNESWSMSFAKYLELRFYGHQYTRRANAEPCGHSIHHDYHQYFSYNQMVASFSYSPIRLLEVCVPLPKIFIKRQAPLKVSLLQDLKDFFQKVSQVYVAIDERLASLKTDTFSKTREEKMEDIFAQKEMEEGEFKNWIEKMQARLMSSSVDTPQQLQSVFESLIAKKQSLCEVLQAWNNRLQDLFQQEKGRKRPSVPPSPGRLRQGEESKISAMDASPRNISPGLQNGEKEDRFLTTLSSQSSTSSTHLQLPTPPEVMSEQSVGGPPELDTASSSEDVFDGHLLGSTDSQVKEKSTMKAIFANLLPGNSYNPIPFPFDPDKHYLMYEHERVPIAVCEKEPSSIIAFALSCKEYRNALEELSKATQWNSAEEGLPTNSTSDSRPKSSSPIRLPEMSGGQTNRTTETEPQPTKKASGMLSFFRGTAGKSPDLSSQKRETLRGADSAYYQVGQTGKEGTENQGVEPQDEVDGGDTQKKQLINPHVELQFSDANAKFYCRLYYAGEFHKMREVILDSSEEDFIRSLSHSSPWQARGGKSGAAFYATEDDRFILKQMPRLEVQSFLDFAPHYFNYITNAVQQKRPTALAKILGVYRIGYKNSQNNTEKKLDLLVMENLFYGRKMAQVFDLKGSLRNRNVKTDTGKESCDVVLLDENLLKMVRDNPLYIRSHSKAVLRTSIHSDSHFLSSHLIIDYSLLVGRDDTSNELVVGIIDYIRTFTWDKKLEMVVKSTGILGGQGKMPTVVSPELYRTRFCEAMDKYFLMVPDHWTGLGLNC
UniProt Q32M88, sequence (Q32M88 whole entry, looked up): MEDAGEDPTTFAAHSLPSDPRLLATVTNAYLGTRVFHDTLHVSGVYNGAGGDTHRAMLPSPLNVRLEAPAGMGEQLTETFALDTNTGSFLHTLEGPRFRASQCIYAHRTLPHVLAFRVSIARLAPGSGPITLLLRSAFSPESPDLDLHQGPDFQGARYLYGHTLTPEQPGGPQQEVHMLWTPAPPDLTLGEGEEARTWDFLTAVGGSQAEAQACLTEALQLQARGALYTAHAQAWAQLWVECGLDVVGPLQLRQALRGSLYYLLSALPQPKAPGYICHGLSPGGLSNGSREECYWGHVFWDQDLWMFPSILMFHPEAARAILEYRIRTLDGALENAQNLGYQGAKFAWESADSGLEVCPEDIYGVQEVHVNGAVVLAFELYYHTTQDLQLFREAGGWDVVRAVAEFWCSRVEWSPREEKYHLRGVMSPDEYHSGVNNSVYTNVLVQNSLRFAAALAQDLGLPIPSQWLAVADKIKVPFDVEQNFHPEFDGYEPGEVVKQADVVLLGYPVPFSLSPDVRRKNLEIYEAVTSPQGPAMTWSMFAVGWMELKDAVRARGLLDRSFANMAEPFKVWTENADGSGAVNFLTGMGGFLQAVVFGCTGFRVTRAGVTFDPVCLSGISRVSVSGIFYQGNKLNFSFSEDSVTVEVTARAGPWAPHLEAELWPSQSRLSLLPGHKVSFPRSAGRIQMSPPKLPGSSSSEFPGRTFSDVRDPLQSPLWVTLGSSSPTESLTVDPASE
UniProt O95394, sequence (O95394 whole entry, looked up): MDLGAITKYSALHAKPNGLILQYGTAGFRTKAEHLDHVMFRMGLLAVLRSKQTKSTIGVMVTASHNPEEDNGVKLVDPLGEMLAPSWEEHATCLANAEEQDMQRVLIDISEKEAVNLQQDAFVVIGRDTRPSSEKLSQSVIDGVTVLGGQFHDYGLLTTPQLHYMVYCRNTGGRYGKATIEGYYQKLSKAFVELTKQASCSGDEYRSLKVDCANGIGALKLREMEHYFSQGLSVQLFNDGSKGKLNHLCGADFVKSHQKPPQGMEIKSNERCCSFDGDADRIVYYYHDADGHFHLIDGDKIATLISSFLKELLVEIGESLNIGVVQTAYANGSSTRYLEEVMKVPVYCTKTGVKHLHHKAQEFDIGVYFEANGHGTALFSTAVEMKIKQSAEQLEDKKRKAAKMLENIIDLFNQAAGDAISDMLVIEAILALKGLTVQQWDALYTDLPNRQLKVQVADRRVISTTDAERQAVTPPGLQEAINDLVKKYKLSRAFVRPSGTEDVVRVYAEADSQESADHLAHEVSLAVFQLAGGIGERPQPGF
UniProt Q9H0R6, sequence (Q9H0R6 whole entry, looked up): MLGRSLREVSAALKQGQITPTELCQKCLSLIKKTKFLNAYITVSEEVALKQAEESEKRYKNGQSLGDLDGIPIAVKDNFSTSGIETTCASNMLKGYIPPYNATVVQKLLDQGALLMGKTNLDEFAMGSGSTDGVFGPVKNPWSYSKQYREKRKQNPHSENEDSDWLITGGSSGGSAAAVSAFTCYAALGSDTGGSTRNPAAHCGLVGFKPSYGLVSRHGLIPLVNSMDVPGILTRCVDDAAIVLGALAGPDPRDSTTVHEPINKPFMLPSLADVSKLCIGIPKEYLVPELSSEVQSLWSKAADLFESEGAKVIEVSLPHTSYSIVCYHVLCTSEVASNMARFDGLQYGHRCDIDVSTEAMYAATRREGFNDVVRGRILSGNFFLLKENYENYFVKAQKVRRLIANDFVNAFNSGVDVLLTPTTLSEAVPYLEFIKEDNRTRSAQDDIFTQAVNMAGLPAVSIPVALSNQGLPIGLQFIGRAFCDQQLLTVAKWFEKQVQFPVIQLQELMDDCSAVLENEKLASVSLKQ
UniProt Q9NR12, sequence (Q9NR12 whole entry, looked up): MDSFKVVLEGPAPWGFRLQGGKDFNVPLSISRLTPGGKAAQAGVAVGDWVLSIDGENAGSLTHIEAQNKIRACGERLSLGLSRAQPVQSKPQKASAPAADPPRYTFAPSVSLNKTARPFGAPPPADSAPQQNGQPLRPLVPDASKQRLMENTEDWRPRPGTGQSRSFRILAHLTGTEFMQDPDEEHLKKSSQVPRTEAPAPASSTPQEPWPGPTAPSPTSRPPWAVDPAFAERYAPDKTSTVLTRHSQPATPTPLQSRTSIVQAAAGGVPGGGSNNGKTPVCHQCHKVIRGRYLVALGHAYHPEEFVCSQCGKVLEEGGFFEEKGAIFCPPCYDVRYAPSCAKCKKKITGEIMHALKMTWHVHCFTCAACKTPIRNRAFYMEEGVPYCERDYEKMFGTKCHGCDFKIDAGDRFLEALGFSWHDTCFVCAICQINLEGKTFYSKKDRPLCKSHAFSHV

log2 fold change, inactive:
QRSL1 (UniProt Q9H0R6) -0.008
PIKFYVE (UniProt Q9Y2I7) 0.003
PRMT3 (UniProt O60678) -0.036
RAB11FIP1 (UniProt Q6WKZ4) -0.018
PGGHG (UniProt Q32M88) 0.023
POGLUT1 (UniProt Q8NBL1) 0.06
PNPLA2 (UniProt Q96AD5) -0.056
PRKAB1 (UniProt Q9Y478) -0.145
PSMC5 (UniProt P62195) 0.005
PLK1 (UniProt P53350) -0.022
PIGT (UniProt Q969N2) -0.018
PDCD6IP (UniProt Q8WUM4) 0.023
PRKAR1A (UniProt P10644) 0.389
POLA1 (UniProt P09884) -0.106
PPT1 (UniProt P50897) 0.057
PPP2R5C isoform 5 (UniProt Q13362) -0.012
PBK (UniProt Q96KB5) 0.109
PRPF3 (UniProt O43395) -0.08
PSMD5 (UniProt Q16401) 0.017
PSMD1 (UniProt Q99460) -0.012
PGM3 isoform 4 (UniProt O95394) -0.047
PDLIM7 (UniProt Q9NR12) 0.012
PKM (UniProt P14618) -0.04

— the supplement of paper PMC10849652
